Data published in PubChem BioAssay (NCI).
About 83,000 compounds went through this panel and 20% of them were active in at least one assay; those are over-represented in the sample as a whole.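 Cell lines were cultured in 96-well plates, exposed to a single compound concentration, and assessed for percent growth 48 hours later.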 A number with no mark means an inactive call. The source made the active and inactive calls. How the source made its calls: active means growth percent below 10; inactive means the rest.

Experiments:
Test in all cases: NCI-60 one-dose screen, 48 h (100 = growth as untreated, 0 = no growth, -100 = all killed)
Details in all cases: 10 µM unless noted
[1] = system: T-47D breast
[2] = system: BT-549 breast
[3] = system: MDA-MB-435 melanoma
[4] = system: SW-620 colon
[5] = system: MCF7 breast
[6] = system: HCT-116 colon
[7] = system: HCC-2998 colon
[8] = system: KM12 colon

Compound | growth [1] | growth [2] | growth [3] | growth [4] | growth [5] | growth [6] | growth [7] | growth [8]
c1ccc([P+](CCCc2n(Cc3ccc4ccccc4c3)c3ccccc3[n+]2Cc2ccc3ccccc3c2)(c2ccccc2)c2ccccc2)cc1 | 56.9% | 68.1% | 25.2% | 35.2% | 73.9% | 24.2% | 53.9% | 32.2%
O=[N+]([O-])c1cccc(/C=C/c2ccccn2)c1 | 37.9% | 64.8% | 98.4% | 47.7% | 7.24% (active) | 39.6% | 62.2% | 65.9%
CCOC(=O)c1ccc(-c2ccc3cc(OC)ccc3c2)nc1C | 91.6% | 104% | 94.3% | 102% | 93% | 78.1% | 101% | 100%
COc1ccc(N(C)c2nc(Cl)nc3cnn(C)c23)cc1 | 43.5% | -13.9% (active) | -22.8% (active) | 27.8% | 15.4% | -18.4% (active) | 17.6% | 6.55% (active)
CCN(CC)CCOC(=O)Nc1ccccc1Cl | 98.6% | 81.3% | 108% | 101% | 101% | 72.7% | 101% | 103%
Cc1nc(Nc2ccc(NC(=S)Nc3ccccc3)cc2)c2ccccc2n1 | 87.6% | 113% | 112% | 106% | 77.4% | 101% | 104% | 104%
C=C(C=O)[C@@H]1CC=C(C=O)CC1 | -27.7% (active) | -18.9% (active) | -31.4% (active) | -25.7% (active) | -17.3% (active) | 5.92% (active) | -30% (active) | -36.6% (active)
O=C(CC12CC3CC(CC(C3)C1)C2)NCCOCCOCCOCCNC(=O)c1cc2c(o1)C(=O)c1ccccc1C2=O | 1.06% (active) | -90.6% (active) | -96.8% (active) | -10.6% (active) | -67.2% (active) | -19.6% (active) | -73.7% (active) | 2.29% (active)
O=C1c2ccccc2C2(c3ccc(O)cc3)c3ccccc3Oc3cccc1c32 (configuration not stated) | 21.8% | 55.1% | -3.86% (active) | 22.7% | 23.1% | 14.1% | 34.6% | 15%
Cc1ccc(-n2nnc(C3=NCCc4c3[nH]c3ccc(Cl)cc43)c2C)cc1 | 35.7% | 85.3% | 78% | 64.8% | 77.8% | 71.6% | 75.5% | 57.3%
Cc1nc(-c2ccccc2)cc2c(O)c(C(=O)N/N=C/c3ccc(N(C)C)cc3)[nH]c(=O)c12 | 76.5% | 103% | 86.8% | 75% | 64.1% | 57.6% | 95.2% | 82.3%
O=c1[nH]c(NCc2nnnn2-c2ccc(Br)cc2)nc2sc3c(c12)CCCC3 | 74.3% | 104% | 97.4% | 93.7% | 92% | 81.2% | 110% | 96.1%
CCCCNC(=O)c1cc(NCc2cc(O)ccc2O)ccc1O | 58.1% | 46.1% | 96.8% | 110% | 67.7% | 86.2% | 96.4% | 78.4%
COc1ccc2c(c1)/C(=C\c1sc(=S)[nH]c1O)C(C(=O)O)=N2 | 94.3% | 109% | 100% | 95.2% | 97.7% | 99.6% | 103% | 99.6%
CN(C)CCCCNc1ccc(NCCCCN(C)C)c2c1C(=O)c1c(O)ccc(O)c1C2=O | 97.1% | 92% | 92.7% | -72.6% (active) | -81.6% (active) | -66.7% (active) | -86% (active) | -89.3% (active)
NS(=O)(=O)c1cn(-c2ncnc3nc[nH]c23)ccc1=O | 76.7% | 109% | 103% | 95.1% | 104% | 94.5% | 107% | 92.9%
N#Cc1c(NC(=O)c2cccc(C(F)(F)F)c2)sc2c1CCC(=O)C2 | -21.6% (active) | -77.1% (active) | -74.6% (active) | -66.2% (active) | 7.82% (active) | -63.7% (active) | 27.2% | -21.3% (active)
O=S(=O)(NCCNc1cc(-c2c(-c3cccc(O)c3)nc3sccn23)ccn1)c1ccc(Cl)cc1 | 26% | 50.2% | 24.8% | 89.2% | 47.8% | 57.4% | 102% | 59.6%
O=C(Oc1ccc([N+](=O)[O-])cc1)c1ccc(CBr)cc1 | 125% | 105% | 98.8% | 94.9% | 75.1% | 87.8% | 103% | 103%
CN(C)CCOC(=O)Nc1ccc(Cl)cc1 | 101% | 82% | 112% | 104% | 94.4% | 86.8% | 102% | 104%
CCN(CC)CCOc1ccc(/C(=C(\C)c2ccc(OC)c(F)c2)c2ccc(Cl)cc2)cc1 | 89.7% | 89% | 60.3% | 63.2% | 70.3% | 46.4% | 78.6% | 19.1%
Cc1cc(-c2ccccc2)cc(SC#N)[n+]1[O-] | 46.2% | 52.2% | 47.5% | 38.1% | 23% | 36% | 62% | 37.7%
COc1cc(-c2cc(-c3ccc(Nc4nc(Nc5ccccc5)nc(Nc5ccc(Cl)cc5)n4)cc3)nc(N)n2)cc(OC)c1OC | 38.4% | 71.1% | 63.5% | 87.2% | 35.5% | 34.9% | 58.2% | 52.4%
Cc1cc(-c2noc(C(F)(F)F)n2)ccc1N1CCN(c2cc(C(=O)N(C)C)no2)CC1 | 46.6% | 66.6% | 71% | 84.7% | 55.5% | 45.7% | 80.8% | 85.2%
CSc1nc(N)c(CNC(C)c2ccccc2)c(=O)n1C (configuration not stated) | 97.2% | 96.1% | 98.4% | 107% | 93.5% | 92.2% | 101% | 106%
NS(=O)(=O)Oc1ccc(-c2sc3cc(O)ccc3c2C(=O)c2ccc(OCCN3CCCCC3)cc2)cc1 | 86.6% | 84.6% | -28% (active) | 51.7% | 29.4% | 43.5% | 59.5% | 65.3%
COc1cc(-c2cccc([N+](=O)[O-])c2)c(-c2nc(-c3ccccc3)c(-c3ccccc3)n2C2CC2)cc1OC | 23.9% | 47.2% | 67.4% | 76.3% | 34.8% | 26.8% | 81.2% | 67.3%
O=C1/C(=C/c2ccccc2[N+](=O)[O-])COc2ccc(O)c(O)c21 | 12.4% | 21.3% | -62.2% (active) | -38.7% (active) | 6.98% (active) | -15.4% (active) | -46.5% (active) | -3.65% (active)
O=C(O)CC1Sc2ccccc2NC1=O (configuration not stated) | 111% | 118% | 104% | 103% | 255% | 100% | 106% | 104%
